PubChem BioAssay (NCI)
“And” between values parts separate entries of the source, which are not always exact repeats. Identical values can stand only once. The panel holds about 79,000 compounds, 15% with a hit somewhere; the sample as a whole holds those more often. Rule as the data show it: active = growth inhibition above about 70%; inactive = the rest.

How the values were obtained:
[1] = NCI Yeast Anticancer Drug Screen. Data for the rad50 strain (AID 155);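 also: 0% = growth of vehicle-only cultures of the same strain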; details: S. cerevisiae rad50 strain growth inhibition, active compounds read high; at 50.0 µM unless noted
Procedure, shortened: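 Genetically altered yeast (DNA repair pathway); compound treatment; growth inhibition vs vehicle ctrl.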

[2] = NCI Yeast Anticancer Drug Screen. Data for the mec2-1 strain (AID 157); details: S. cerevisiae mec2-1 strain, active compounds read high; at 50.0 µM unless noted
Procedure, shortened: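 Growth inhibition is read against vehicle-treated controls after compound exposure of the mec2-1 yeast strain, which is defective in DNA damage repair or cell cycle control.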

[3] = NCI Yeast Anticancer Drug Screen. Data for the sgs1 mgt1 strain (AID 161);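 also: 0% = growth of cultures given vehicle only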; details: S. cerevisiae sgs1 mgt1 strain, active compounds read high; at 50.0 µM unless noted
Procedure, shortened: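 Growth of a repair-deficient yeast mutant was monitored after compound treatment and expressed as inhibition relative to vehicle-treated cultures.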

[4] = NCI Yeast Anticancer Drug Screen. Data for the cln2 rad14 strain (AID 165);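 also: 0% = growth equal to vehicle treated cultures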; details: S. cerevisiae cln2 rad14 strain, active compounds read high; at 50.0 µM unless noted
Procedure, shortened: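 Growth inhibition, relative to vehicle-treated controls, is the read-out. The test organism is a yeast strain with defined genetic alterations, cln2 rad14.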

[5] = NCI Yeast Anticancer Drug Screen. Data for the bub3 strain (AID 167); details: S. cerevisiae bub3 mutant strain, active compounds read high; at 50.0 µM unless noted
Procedure, shortened: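 Yeast carrying a defined mutation is treated with each compound, and growth is compared with that of vehicle-exposed cells to give inhibition.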

[6] = NCI Yeast Anticancer Drug Screen. Data for the mlh1 rad18 strain (AID 175); details: S. cerevisiae mlh1 rad18 strain growth inhibition, active compounds read high; at 50.0 µM unless noted
Procedure, shortened: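 Cells of a genetically altered yeast strain, deficient in DNA damage repair, were treated with compound. Their growth was then compared with that of vehicle-treated cultures to give inhibition.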

Measured: growth inhibition

COC(=O)c1ccc2c(c1)CC1(C2)Cc2cc3c(cc2C1)CCC3
inactive: [1] -19.4% | [2] -19.9% | [3] -17.5% | [4] 9.95% | [5] 12.8% | [6] -12.5%

ClCCOC1CCCCO1 (stereo not given)
inactive: [1] -19% | [2] -15.2% | [3] -13.6% | [4] 6.2% | [5] -5.4% | [6] -5.15%

CCCCCP(=O)(O)O.[Cu+2]
inactive: [1] -41.4% | [2] -39.6% | [3] -9.9% | [4] -40% | [5] -31.6% | [6] -14.2%

CC1CCCN2C(=O)CN(c3ccccc3)CC(=O)N12 (stereo not given)
inactive: [1] 13.6% | [2] 2.45% | [3] -4.7% | [4] 14.9% | [5] 5.35% | [6] 1.95%

CC[N+](CC)(CC)CCOC(=O)c1cc(OC)c(OC)c(OC)c1
inactive: [1] -16.4% | [2] -20.4% | [3] -2.35% | [4] 15.4% | [5] 4.1% | [6] -0.6%

COc1cc2cnc3c4cc(OCc5ccccc5)ccc4ccc3c2cc1OC
inactive: [1] -10.1% | [2] 3.2% | [3] -1% | [4] 25.3% | [5] 14.2% | [6] -0.25%

CC1CCC(C(C)C)C(NNC(N)=O)C1 (stereo not given)
inactive: [1] 39.5% and 9.65% | [2] 12.7% and 3.8% | [3] 5% and 6.8% | [4] 14.3% and 3.4% | [5] 45% and -0.95% | [6] 15.9% and 9.6%

COC(=O)/C=C(\C(=O)OC)N1CCCCC1
inactive: [1] 1.55% | [2] -3.8% | [3] -6.55% | [4] -29.9% | [5] 2.3% | [6] -23.1%

COc1ccc(N=Nc2nc(N)c(C(N)=O)[nH]2)cc1
inactive: [1] -8.65% | [2] -7.55% | [3] -4.75% | [4] -28.5% | [5] 5.7% | [6] -16.6%

COc1ccc2oc(-c3cc4cc(OC)ccc4o3)cc2c1
inactive: [1] -10.7% | [2] -5.7% | [3] -12.8% | [4] -17.9% | [5] -61.2% | [6] -0.55%

O=S(=O)(O)CCCOC1COc2ccccc2OCCOCCOc2ccccc2OC1
inactive: [1] -0.65% | [2] 1.65% | [3] -15.5% | [4] -6.45% | [5] -4.1% | [6] -7.55%

Cc1ccc2[nH]c3c(c2c1)C(=O)CCC3
inactive: [1] -7.6% | [2] -2.95% | [3] -12.3% | [4] -20.7% | [5] -17.9% | [6] -1.55%

CCN(CC(COc1ccc2c(c1)[n+]([O-])nc(N)[n+]2[O-])OC(C)=O)C(C)=O (stereo not given)
inactive: [1] 42.9% | [2] 38.3% | [3] 41.5% | [4] 40.1% | [5] 25.4% | [6] 41.3%

Oc1ccc(/C=C\c2cnccn2)cc1
inactive: [1] 27.6% | [2] 7.3% | [3] 0.45% | [4] 5.55% | [5] 30.8% | [6] 7.6%

O=c1[nH]cnc2c1ncn2C1OC(CO)C(O)C1O (stereo not given)
inactive: [1] 8% and -14.7% | [2] 8.25% and -20.1% | [3] 0.45% and 12.8% | [4] -117% and 5% | [5] 15.4% and 21.7% | [6] 5.85% and 5.3%

CCCCCCCCC(O)C#CC(O)CCCCCCCC (stereo not given)
inactive: [1] -18% | [2] -20.9% | [3] -5.6% | [4] -12.9% | [5] -12.6% | [6] -8.85%

C=CCNC(=S)N/C=C(\C#N)C(N)=O
inactive: [1] -24.4% | [2] -40.3% | [3] -27.2% | [4] -7.15% | [5] -12.6% | [6] -41.5%

CCOC(=O)c1cc([N+](=O)[O-])cnc1C
inactive: [1] 5.8% | [2] 10% | [3] -1.7% | [4] 0.4% | [5] 8.45% | [6] 2.4%

CCOC(=O)c1cnc2sc3ccc4ccccc4c3n2c1=O
inactive: [1] 51.9% | [2] 23.4% | [3] 61% | [4] 36.1% | [5] 51.3% | [6] 60.7%

O=c1oc2c3ccc4ccccc4c3n(CCN3CCOCC3)c2c2ccccc12
inactive: [1] 19.1% | [2] -3.6% | [3] -29.6% | [4] 2.35% | [5] -19.9% | [6] -3.9%
